# Assay results from ChEMBL document CHEMBL3988442, “University of Dundee, Small-Polar-MMV Screening Library” (2021).
# Legend:
# [1] = molecular target: T1, Aspartate--tRNA(Asp/Asn) ligase (Mycobacterium tuberculosis (strain ATCC 25618 / H37Rv)) (UniProt P9WFW3); assay: Assay for Asp RNA synthetase-1 from Mycobacterium tuberculosis; type: functional; parameters: scale not given: direction of the effect not stated beside the values; settings: 30 µM; note: in the data most compounds retested in dose-response had high values
# T1 sequence (whole entry): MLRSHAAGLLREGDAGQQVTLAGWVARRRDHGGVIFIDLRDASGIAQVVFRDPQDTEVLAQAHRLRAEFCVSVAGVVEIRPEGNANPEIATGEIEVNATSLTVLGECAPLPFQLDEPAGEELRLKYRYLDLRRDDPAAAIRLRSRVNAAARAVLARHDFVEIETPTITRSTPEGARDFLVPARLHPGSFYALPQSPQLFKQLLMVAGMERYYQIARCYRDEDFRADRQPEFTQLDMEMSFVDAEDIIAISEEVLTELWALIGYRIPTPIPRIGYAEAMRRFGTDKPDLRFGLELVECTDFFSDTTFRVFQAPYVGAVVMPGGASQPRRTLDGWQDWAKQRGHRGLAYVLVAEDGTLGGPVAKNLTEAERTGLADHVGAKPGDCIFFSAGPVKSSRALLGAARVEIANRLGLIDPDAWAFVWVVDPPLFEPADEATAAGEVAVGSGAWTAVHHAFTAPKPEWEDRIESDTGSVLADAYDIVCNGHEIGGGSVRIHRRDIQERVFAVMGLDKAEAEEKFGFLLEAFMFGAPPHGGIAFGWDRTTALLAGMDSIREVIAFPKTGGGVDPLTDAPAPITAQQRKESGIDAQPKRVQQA
# [2] = molecular target: Shiga toxin 2 (Escherichia coli O157:H7) (UniProt P09385+P09386); assay: E. coli 0.157:H7 Shiga Toxin SOP - stx2 screening assay; type: functional; parameters: scale not given: direction of the effect not stated beside the values; settings: 30 µM
SMILES,Percent Effect [1] [%],Percent Effect [2] [%]
Cc1cc(=O)[nH]c(NCCNC(=O)C(c2ccc(F)cc2)N(C)C)n1 (stereo unspecified),-2.14,-65.1
CCCN1CCC(N(Cc2ncc(C)o2)C(C)=O)C1 (stereo unspecified),2.38,2.8
CC(C)(C)c1cnc(CN2CCC(c3ccnn3CCO)CC2)o1,-2.6,-1.72
CCC(=O)N1CCc2nc3cc(OC)c(OC)cc3c(=O)n2CC1,-5.4,-7.9
COCc1nn(C(C)C)c2c1CCN(Cc1cccs1)C2,-2.9,18.3
Cc1nccn1C1CCCN(C(=O)c2ccc(N(C)C)nc2)C1 (stereo unspecified),-1.91,26
COc1cnc(C2(O)CCN(C(=O)c3ccncc3)CC2)c(OC)n1,-2.63,-1.51
CNc1snc(C)c1C(=O)N1CCCC(n2ccnc2C(C)C)C1 (stereo unspecified),1.51,3.71
CC(NC(=O)N(C)Cc1ccncc1)c1nncn1C (stereo unspecified),-5.91,-0.749
Cn1cc(CN2CCCN(C(=O)c3cn4ccccc4n3)CC2)cn1,1.48,-25.9
CN(C)C[C@@H]1C[C@@H]2CN(C(=O)c3ccoc3)CC[C@@H]2N1CC1CC1,2.34,8.89
NC(=O)Cn1cc(NC(=O)N2CCCC2)cn1,-2.12,-31.6
Cc1nnc(C(C)N2CCN(Cc3ccc(C#N)cc3)CC2)o1 (stereo unspecified),-2.07,20
Cc1ccc(F)c(OC2(C(=O)O)CCN(C(=O)N3CCCC3)CC2)c1,-1.17,-2.51
Cc1cn2c(n1)CCC(NC(=O)c1c[nH]c(C)n1)C2 (stereo unspecified),-7.1,14.6
CCc1n[nH]c(C2CN(C(=O)c3csnn3)CCO2)n1 (stereo unspecified),1.53,10.6
Cc1cc(CNc2cc(Cl)ccc2OCCS(C)(=O)=O)no1,-2.26,-0.408
O=C(c1cnco1)N1C[C@@H]2CC[C@H](Oc3cccc(F)c3)[C@@H]2C1,-3.5,-73.9
Cc1ccc([C@@H]2CN(S(=O)(=O)N(C)C)C[C@H]2N(C)C)cc1,2.81,5.3
CCn1c(N)nc2cc(C(=O)NCCc3sccc3C)cnc21,2.47,-89
CCO[C@@H]1CO[C@@]2(CCCN(Cc3scnc3C)C2)C1,-7.13,-25
O=C(NCc1ccccc1F)N1CCC(C2OCCO2)CC1,-2.61,-12.8
Cc1cc(CN(C)C(=O)c2cccc(N3CCCC3=O)c2)no1,4.48,-12.4
O=C(NC[C@@H]1CCCN1)c1cc(COc2cccc(C(F)(F)F)c2)[nH]n1,1.98,-15.7
CN(c1ccncn1)C1CC2(CCN(C(=O)c3ccsc3)C2)C1 (stereo unspecified),-8.13,-32.2

SMILES,Percent Effect [1] [%],Percent Effect [2] [%]
COCCN1CCC(N(Cc2noc(C3CC3)n2)C(C)=O)C1 (stereo unspecified),-1.46,29.5
CCOC(=O)CNC(=O)N1CCN(c2ncccn2)CC1,4.73,-21.7
O=C(NCCN1CCc2ccccc2C1)c1scnc1Cl,1.6,-3.31
CS(=O)(=O)CCC(=O)NC1(c2cccc(Br)c2)CC1,5.45,3.23
CCCN(C(=O)COC)c1nc2c(s1)CCc1c-2cnn1C,-1.78,-37.9
CCc1noc(C(C)N2CCN(Cc3nnc(C4CC4)o3)CC2)n1 (stereo unspecified),-4.98,10.9
Cc1nc(CN2C(=O)C[C@H]3[C@H]2CCN3C2CCOCC2)cs1,-3.97,9.23
CN(C)C(CNC(=O)c1cccc(-n2cnnn2)c1)c1ccccc1Cl (stereo unspecified),3.08,-14.9
Cn1cccc1C(=O)N1CCCC2(CCN(CCN3CCCC3)C2=O)C1 (stereo unspecified),-3.77,-30.4
COCCN1CCC(NCc2cccnc2)C1 (stereo unspecified),4.4,15.8
Cc1nc(C)n(CC2CCCN2CCc2cccs2)n1 (stereo unspecified),-0.678,-28.6
Cc1nc(C)n(CC2CCCN(CCCOc3ccccc3)C2)n1 (stereo unspecified),0.568,8.48
c1cnnc(N2CCCC2CNCc2cnc(N3CCCC3)nc2)c1 (stereo unspecified),0.626,-6.77
CC(C)c1ncc2c(n1)CN(Cc1ccc(C(N)=O)cc1)CC2,-0.3,-42.6
Cc1ccc(-c2cc(CNC(=O)N3CCC(CO)CC3)on2)cc1,3.99,16.1
O=C(c1cccc(Cl)c1)N1CC[C@H]2[C@H]1CCN2CC1CCOCC1,-4.93,-25.2
Cc1nccn1C1CCCN(C(=O)COCC(F)(F)F)C1 (stereo unspecified),-1.01,-10.2
COc1cccc(CCNS(=O)(=O)c2ccc(NC(C)=O)cc2)c1,-1.32,-9.96
COc1ccccc1C(=O)NC(CC(=O)O)c1cccs1 (stereo unspecified),5.75,-32.6
O=c1[nH]c2nc(N3CCSCC3)ncc2c(=O)n1-c1cccc(F)c1,13.7,-14.3
CCOCC(O)CN1CCN(C(=O)c2cccnc2OC)CC1 (stereo unspecified),-1,12.8
CC(=O)c1cccc(S(=O)(=O)N2CSCC2C(=O)NCC(F)(F)F)c1 (stereo unspecified),-1.82,-13.6
CCN(C)c1ncnc2c1CCN(Cc1ccoc1)CC2,5.11,-28.5
O=C(NCCn1ccnc1)N1CCN(c2nccs2)CC1,2.45,-47.2
Cc1ccc(CC2CCCN2CC(=O)NCc2cccnc2)cc1 (stereo unspecified),0.509,16.7

SMILES,Percent Effect [1] [%],Percent Effect [2] [%]
Nc1nccc(N2CCCC(CO)(CCOc3ccccc3)C2)n1 (stereo unspecified),9.3,-17.8
CCS(=O)(=O)CCNC(=O)c1ccc(-c2ccc(C)cc2)cc1F,7.76,-42.5
Cc1nc(CNC(=O)NCCc2ccc(N(C)C)cc2)cs1,6.93,16.6
CC(C)c1nc(C2CCCN2Cc2ccn(C)c(=O)c2)no1 (stereo unspecified),3.39,-44.4
Cc1nnc(C(C)N2CCN(Cc3ccc4c(c3)OCO4)CC2)o1 (stereo unspecified),-0.657,17.8
c1cc2n(n1)CC(CNCc1ccc(OCC3CC3)nc1)CN2 (stereo unspecified),0.395,-66.4
CC(C)(C)C(=O)NCCn1ccc(-c2ccncc2)n1,-3.08,-20
Cc1cccc(CN2CCc3c(nc(N4CCC(C)CC4)[nH]c3=O)C2)n1,-2.78,10.7
Cc1cnc(CN2CCCC2c2noc(C)n2)cn1 (stereo unspecified),0.514,4.6
Cn1cnc(S(=O)(=O)NCCCN2CCOCC2)c1Cl,3.04,18.7
Cc1ccc(C(=O)N2CCN(C(=O)NC(C)Cn3ccnc3)CC2)o1 (stereo unspecified),-1.92,17.6
O=C(NC1CC(=O)N(Cc2cccc(F)c2)C1)c1ccncc1 (stereo unspecified),0.413,-9.17
Cc1nc(C)n(CC2CCCN(Cc3nnc(C(C)(C)C)o3)C2)n1 (stereo unspecified),1.32,1.5
Cc1c(C(=O)N2CCCC2c2cnn(C)c2)nnn1-c1ccccc1 (stereo unspecified),-1.92,-11.8
O=C(c1ccc[nH]1)N1CCn2cc(CN3CCCC3)nc2C1,-2.37,0.78
COCCO[C@H]1CCN(C(=O)c2ccc[nH]2)[C@H]1Cc1ccncc1,-0.0147,-2.78
CCc1c(C(=O)NC2CCS(=O)(=O)C2)cnn1-c1ccc(F)cc1 (stereo unspecified),-1.69,9.21
Cc1nn(C)c2sc(C(=O)N3CCCC(n4ccnc4C)C3)cc12 (stereo unspecified),-1.41,-28.1
CC1CN(C)CCN1C(=O)c1ccn(-c2cccc(Cl)c2)n1 (stereo unspecified),-2.06,-4.97
CC1c2ncc(CN3CCN(C)CC3)n2CCN1CC1CC1 (stereo unspecified),0.815,-23.1
CCn1ccnc1CN1CCOC(CNc2cccnn2)C1 (stereo unspecified),-0.152,-18.9
COCCc1noc(CNC2CCSC2)n1 (stereo unspecified),-5.83,6.26
Cc1nc(CN2C(=O)CCC23CCN(c2ncccn2)CC3)cs1,4.19,-30.4
